Screening results as filed in PubChem BioAssay.
MITF TRPM1 inh: inhibitors of MITF-dependent TRPM1 promoter reporter, primary screen, cell-based, SK-MEL-5, single point, luciferase. AID 488899, 2010. inhibition, % at 12.5 µM. 0.83% of 330,000 active. SK-MEL-5 TRPM1 promoter luciferase, 24 h;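 active = mean inhibition across replicates of 60% or more, whatever share of single replicates reaches that level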
Peg3 promoter: Peg3 promoter-driven luciferase inhibitors, primary screen, cell-based, HeLa, luciferase luminescence | inhibition, % at 20 µM | 1.7% of 360,000 active | HeLa PEG-Prom luciferase reporter, overnight;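 active = inhibition of at least 50% at 20 µM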
LMP1 NFkB inh: EBV LMP1-driven NF-kappaB luciferase reporter inhibitors, primary screen, cell-based, luminescence, single point; LMP1-induced NF-kappaB luciferase reporter cells; inhibition, % at 12.5 µM; 0.69% of 350,000 active; AID 504558, 2011; in the data active = inhibition above about 41%;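 note: 0% = neutral control wells and 100% = reference inhibitor control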
PAX8 reporter: inhibitors of PAX8-driven TPO luciferase reporter, primary screen, RMG-I cells, single concentration. SteadyGlo, 24 h. inhibition, % at 12.6 µM. 1.2% of 360,000 active. AID 652154, 2013;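 active = mean replicate inhibition at least 60% with every replicate also reaching 60%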;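 note: luciferase light reporting Pax8 driven TPO promoter activity; plate controls were median of neutral control wells for no effect and mitoxantrone controls for full effect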
HIF-2a block: HIF-2a reporter inhibitors, primary screen, luminescence, 786-0 RCC cells; 0.72% of 360,000 active; 786-0 RCC cells HIF-2a reporter, luciferase luminescence, overnight; inhibition, % at 18.8 µM;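 active = inhibition of the luminescence signal of 40% or more relative to plate controls, in a single-dose primary screen at 18.75 µM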
Shn3 inh set2: reduction of Shn3 3'UTR firefly luciferase signal, primary screen, Schnurri-3 inhibitor project, cell-based, Clone20 osteoblasts, set 2; inhibition, % at 12.5 µM; AID 588674, 2011; Clone20 osteoblast Shn3 3'UTR firefly luciferase, 24 h; 0.52% of 360,000 active;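 active = mean inhibition of at least 75% with every replicate also reaching 75%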;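 note: 0% = median of neutral control wells and 100% = pilot-screen positive control compound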
Starred values were filed as active, the others as inactive; u = inconclusive; x = no result shown; ! = not active in a repeat. Only some compounds are listed: those with a hit (about 2.8% of all), similar ones and a draw of the others.

SMILES	MITF TRPM1 inh	Peg3 promoter	LMP1 NFkB inh	PAX8 reporter	HIF-2a block	Shn3 inh set2
O=C(NCc1nc2ccccc2[nH]1)C1=C[C@@H](c2ccc3c(c2)OCO3)C[C@@H](OCCCCO)O1	x	x	x	10	x	x
O=C([C@H]1[C@H](CO)[C@H]2Cn3c(cccc3=O)[C@H]2N1Cc1ccccc1Cl)N1CCCCC1	x	x	x	3	x	x
CC(=C\C(=O)O)/C(=C/c1ccc(C)o1)C(=O)O	4	0	-3	76*	12	0
Cc1cccc(NC2=C(NC(=O)c3ccccc3)C(=O)c3ccccc3C2=O)c1	u	8	-16	25	2	-42
FC(F)(F)c1cc(CCN2C(=S)NC[C@@H]2Cc2ccccc2)cc(C(F)(F)F)c1	-1	0	-5	-9	-1	-6
COc1cc(-c2cc(NC=O)c3ncc(-c4ccc(C(C)=O)cc4)n3c2)cc(OC)c1OC	x	57*	x	33	27	19
COc1ccc(S(=O)(=O)N2CCOCC2)cc1NC(=O)COC(=O)CC1CC2CCC1C2 (centres undefined)	13	-2	-9	1	7	87*
O=C(NCC[C@H]1CC[C@H](NC(=O)c2cccnc2)[C@@H](CO)O1)Nc1ccc(F)cc1	x	x	x	-5	x	x
C[C@@H](O)C#Cc1ccc2c(c1)O[C@@H](CN(C)Cc1ccc(-c3ccccc3)cc1)[C@@H](C)CN([C@@H](C)CO)S2(=O)=O	x	x	x	50	x	x
CSc1nc(N)c(C#N)c(-c2ccc(Cl)cc2)c1C#N	3	58*	-8	x	38	11
CC=Cc1ccc2n(c1=O)C[C@H]1[C@H](CO)[C@@H](C(=O)NC3CCC3)N(CC)[C@@H]21 (mixture of isomers)	x	x	x	87*	x	x
COc1ccccc1NC(=O)C(=O)Nc1ccc2c(c1)N(C(=O)C1CC1)CCC2	-1	-32	-12	79*	-45	-42
CC(C)C1C(=O)N(Cc2cn(Cc3ccco3)nn2)CCS(=O)(=O)N1Cc1ccc(-c2cccc(N(C)C)c2)cc1 (centres undefined)	x	20	1	22	5	-8
C/C=C/c1cnc2c(c1)C(=O)N([C@@H](C)CO)C[C@H](C)[C@@H](CN(C)S(=O)(=O)c1ccccc1F)O2	x	x	x	-5	x	x
CO[C@H]1CN(C)C(=O)c2ccc(NS(=O)(=O)c3c(C)noc3C)cc2OC[C@@H](C)NC[C@H]1C	x	x	x	-2	x	x
C[C@H]1CCCCO[C@@H](CN(C)C(=O)Nc2cccc3ccccc23)[C@@H](C)CN([C@@H](C)CO)C(=O)c2cc(NC(=O)c3ccncc3)ccc2O1	x	x	x	7	x	x
CCCc1ccc(C2C3=C(CC(C)(C)CC3=O)NC3=C2C(=O)c2ccccc23)cc1 (centres undefined)	5	56*	6	x	-16	50
O=C(C[C@@H]1C=C[C@H](NC(=O)c2ccncc2)[C@@H](CO)O1)NCc1ccncn1	x	x	x	10	x	x
Cc1ccc(OCC(=O)c2cc(C)c(C)cc2C)c([N+](=O)[O-])n1	12	14	-4	x	9	8
O=C(C[C@@H]1CC[C@@H]2[C@H](COC[C@@H](O)CN2C(=O)c2ccccc2)O1)NCc1cccc(F)c1	x	x	x	-12	x	x
Cc1cccc2sc(NNC(=O)c3ccc(S(=O)(=O)N4CCCC(C)C4)cc3)nc12 (centres undefined)	42	68*	8	x	10	23
CCOCCOC(=O)c1[nH]c2c(c1C)C(=O)CC(c1cccs1)C2 (centres undefined)	32	-7	-1	60	-2	-8
O=C(c1ccccc1Br)N1CCN(Cc2ccc3c(c2)OCO3)CC1	10	7	43*	-15	10	8
COc1cc(C(=O)OC(C)C(=O)NC2CCCCC2C)c([N+](=O)[O-])cc1OC (centres undefined)	-8	16	3	-5	10	-12
CO[C@@H]1CN(C)C(=O)c2ccc(NC(C)=O)cc2OC[C@H](C)N(C(=O)C2CCC2)C[C@@H]1C	x	x	x	2	x	x
SMILES	MITF TRPM1 inh	Peg3 promoter	LMP1 NFkB inh	PAX8 reporter	HIF-2a block	Shn3 inh set2
CN1CCN(Cc2c(O)ccc3occ(C(=O)c4ccccc4)c23)CC1	15	4	-1	17	9	-10
CO[C@@H]1CN(C)C(=O)c2ccc(NC(=O)c3ccc(Oc4ccccc4)cc3)cc2OC[C@@H](C)NC[C@@H]1C	x	x	x	14	x	x
CC(C)=CC(O)C/C(C)=C/COc1ccc2ccc(=O)oc2c1 (centres undefined)	56	94*	9	x	-2	17
CC12CCC3C(CCC4CC(O)CCC43C)C1CC(O)C2 (centres undefined)	3	32	0	-1	5	0
O=C(c1cccs1)c1no[n+]([O-])c1C(=O)c1cccs1	67*	93*	-242	x	63*	51
COc1cccc(-c2ccc([C@H]3[C@@H](CO)N(C(=O)Cc4ccccc4)[C@H]3C#N)cc2)c1	x	x	x	91*	x	x
Cc1nnn(-c2nonc2N)c1C(=O)N/N=C/c1cccc2ccccc12	-2	52*	6	-11	4	9
COc1cccc(NC(=O)CN(C)C(=O)c2cc(-c3ccco3)nc3ccccc23)c1	1	12	1	11	3	0
COc1cc(-c2cnc3c(NC=O)cc(-c4ccc(C)cc4)cn23)cc(OC)c1OC	x	-9	x	90*	-34	11
Cc1cc(Cl)c(S(=O)(=O)N2CCSCC2)cc1OCC(=O)NC1CCCCC1	48	24	24	x	22	88*
CCCCCOC(=O)Cn1c(=O)c2c(nc(N3CCOCC3)n2C)n(C)c1=O	1	9	8	8	11	-20
Cc1ccc(S(=O)(=O)Nc2ccc3c(c2)C(=O)N([C@@H](C)CO)C[C@H](C)[C@H](CN(C)Cc2ccc(C(F)(F)F)cc2)OCCCC[C@H](C)O3)cc1	x	x	x	108*	x	x
CC1(C)CC(=O)c2sc(NC(=O)CCS(=O)(=O)c3ccccc3)nc2C1	x	17	26	109*	-42	20
O=C(Nc1nc2ccc(F)cc2s1)C1=COCCO1	19	-29	51*	13	18	-23
COc1ccc(S(=O)(=O)N2CCCCN3[C@H](C2)[C@H](c2ccc(C#CC(C)C)cc2)[C@@H]3CO)cc1	x	x	x	102*	x	x
COc1ccc([N+](=O)[O-])cc1Nc1c2ccccc2nc2ccccc12	32	58*	14	31	15	35
S=C(NCCC(c1ccccc1)c1ccccc1)Nc1ccc(Cl)cc1	5	55*	1	x	-35	-3
COc1ccc(-n2nnnc2-c2ccccc2)cc1	25	-9	12	x	-39	-3
